From the supplement of paper PMC10849652
About 8,800 targets were measured; listed, in parts, are those with a hit and a random draw of the rest. About 0.5% of all pairs of compound and target were hits.

Experiments:
Assay in all cases: log2 fold change, soluble protein after heating vs DMSO (PISA); higher = thermal stabilisation; K562 lysate, 10 uM; active = over 0.2 and 3.5 SD of the protein, either way, in both replicates (recomputed)
nilotinib = compound: Cc1cn(-c2cc(NC(=O)c3ccc(C)c(Nc4nccc(-c5cccnc5)n4)c3)cc(C(F)(F)F)c2)cn1 [nilotinib]
Method in brief: (§1)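 Pellets of K562 cells were dounce-homogenised in PBS pH 7.4 with 1 mM MgCl2, and the crude extract was held at 1 mg/mL protein for a 30 min treatment with 10 μM compound. Aliquots were heated for 3 min over 48°C-58°C and pooled before NP-40 was added to 0.5% at 4°C. The supernatant from 21,000xg for 90 min was quantified by TMTpro 16plex LC-MS/MS with channel sums equalised. Values are reported from duplicates as log-two fold change in thermal stability relative to solvent controls.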

[1] = compound: Cc1nc(Nc2n[nH]c3c2CN(C(=O)N[C@H](CN(C)C)c2ccccc2)C3(C)C)c2sccc2n1
Method in brief: as §1

dasatinib = compound: Cc1nc(Nc2ncc(C(=O)Nc3c(C)cccc3Cl)s2)cc(N2CCN(CCO)CC2)n1 [dasatinib]
Method in brief: as §1

[2] = compound: Cc1ncc(-c2ccnc(Nc3ccc(S(C)(=O)=O)cc3)n2)n1C(C)C
Method in brief: as §1

[3] = compound: Cn1cc(-c2ccc3c(c2)CCN3C(=O)Cc2cccc(C(F)(F)F)c2)c2c(N)ncnc21
Method in brief: as §1

quisinostat = compound: Cn1cc(CNCC2CCN(c3ncc(C(=O)NO)cn3)CC2)c2ccccc21 [quisinostat]
Method in brief: as §1

tipifarnib = compound: Cn1cncc1[C@@](N)(c1ccc(Cl)cc1)c1ccc2c(c1)c(-c1cccc(Cl)c1)cc(=O)n2C [tipifarnib]
Method in brief: as §1

[4] = compound: NC(=O)Nc1cc(-c2cccc(F)c2)sc1C(=O)N[C@H]1CCCNC1
Method in brief: as §1

[5] = compound: NC(=O)c1cnc(N[C@@H]2CCCC[C@@H]2N)nc1Nc1cccc(-n2nccn2)c1
Method in brief: as §1

[6] = compound: NC1(c2ccc(-c3nc4ccn5c(=O)[nH]nc5c4cc3-c3ccccc3)cc2)CCC1
Method in brief: as §1

Measured: log2 fold change

SRSF7 (UniProt Q16629)
inactive: nilotinib -0.006 | [1] -0.053 | dasatinib 0.011 | [2] -0.056 | [3] -0.006 | quisinostat 0.047 | tipifarnib 0.016 | [4] -0.088 | [5] 0.019 | [6] 0.034

SPAG5 (UniProt Q96R06)
Chain of UniProt Q96R06 (Q96R06 whole entry, looked up): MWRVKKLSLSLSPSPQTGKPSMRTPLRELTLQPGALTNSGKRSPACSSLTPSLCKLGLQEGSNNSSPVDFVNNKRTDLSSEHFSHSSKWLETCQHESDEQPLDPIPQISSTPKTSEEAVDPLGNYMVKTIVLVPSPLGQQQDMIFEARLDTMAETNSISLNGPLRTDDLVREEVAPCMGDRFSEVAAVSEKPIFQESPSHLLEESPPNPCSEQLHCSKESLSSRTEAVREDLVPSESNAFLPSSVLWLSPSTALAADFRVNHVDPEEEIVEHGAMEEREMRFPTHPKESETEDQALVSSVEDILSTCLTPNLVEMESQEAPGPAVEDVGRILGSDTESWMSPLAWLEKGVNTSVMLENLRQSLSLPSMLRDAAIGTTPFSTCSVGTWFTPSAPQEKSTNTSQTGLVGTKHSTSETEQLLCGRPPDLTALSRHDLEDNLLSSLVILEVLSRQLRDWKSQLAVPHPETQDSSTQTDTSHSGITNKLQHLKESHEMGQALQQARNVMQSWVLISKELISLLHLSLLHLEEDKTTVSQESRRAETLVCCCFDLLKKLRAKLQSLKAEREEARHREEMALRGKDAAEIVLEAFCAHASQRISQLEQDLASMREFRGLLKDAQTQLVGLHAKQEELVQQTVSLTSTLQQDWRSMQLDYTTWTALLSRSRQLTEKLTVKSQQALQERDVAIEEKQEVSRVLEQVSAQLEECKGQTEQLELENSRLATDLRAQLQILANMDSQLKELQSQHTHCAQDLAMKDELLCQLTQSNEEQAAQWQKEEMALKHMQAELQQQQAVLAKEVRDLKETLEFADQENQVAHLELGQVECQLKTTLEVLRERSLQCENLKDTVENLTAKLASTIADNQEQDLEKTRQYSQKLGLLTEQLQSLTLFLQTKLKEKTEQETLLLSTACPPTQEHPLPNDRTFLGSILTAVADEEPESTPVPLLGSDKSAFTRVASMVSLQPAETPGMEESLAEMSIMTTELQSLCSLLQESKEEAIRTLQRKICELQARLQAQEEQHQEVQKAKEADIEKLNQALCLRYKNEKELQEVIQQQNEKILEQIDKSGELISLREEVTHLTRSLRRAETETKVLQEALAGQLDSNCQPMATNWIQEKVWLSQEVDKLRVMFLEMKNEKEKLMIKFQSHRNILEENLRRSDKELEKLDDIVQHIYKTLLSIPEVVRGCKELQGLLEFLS
inactive: nilotinib 0.026 | [1] -0.013 | dasatinib -0.006 | [2] 0.001 | [3] 0.02 | quisinostat -0.051 | tipifarnib -0.045 | [4] 0.001 | [5] 0.004 | [6] -0.008

STK36 (UniProt Q9NRP7)
active: quisinostat -1.31
inactive: nilotinib 0.081 | [1] -0.179 | dasatinib -0.142 | [2] -0.02 | [3] -0.113 | tipifarnib -0.059 | [4] 0.059 | [5] 0.117 | [6] -0.265

SLC39A11 (UniProt Q8N1S5)
Chain of UniProt Q8N1S5 (Q8N1S5 whole entry, looked up): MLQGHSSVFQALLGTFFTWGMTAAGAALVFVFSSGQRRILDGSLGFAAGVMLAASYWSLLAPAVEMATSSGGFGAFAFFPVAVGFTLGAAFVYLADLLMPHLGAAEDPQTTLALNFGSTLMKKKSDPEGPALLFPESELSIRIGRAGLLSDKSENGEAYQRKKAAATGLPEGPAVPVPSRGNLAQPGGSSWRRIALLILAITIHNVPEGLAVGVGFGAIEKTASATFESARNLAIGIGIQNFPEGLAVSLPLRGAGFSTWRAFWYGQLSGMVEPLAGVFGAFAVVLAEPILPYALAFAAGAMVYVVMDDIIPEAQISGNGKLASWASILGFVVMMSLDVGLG
inactive: nilotinib 0.072 | [1] -0.039 | dasatinib -0.092 | [2] -0.008 | [3] -0.123 | quisinostat 0.127 | tipifarnib 0.068 | [4] 0.045 | [5] 0.026 | [6] 0.099

TAOK2 (UniProt Q9UL54)
inactive: nilotinib 0.033 | [1] -0.069 | dasatinib -0.231 | [2] 0.012 | [3] 0.052 | tipifarnib 0.033 | [4] 0.022 | [5] -0.008
active: quisinostat -0.516

SULT1A1 (UniProt P50225)
Chain of UniProt P50225 (P50225 whole entry, looked up): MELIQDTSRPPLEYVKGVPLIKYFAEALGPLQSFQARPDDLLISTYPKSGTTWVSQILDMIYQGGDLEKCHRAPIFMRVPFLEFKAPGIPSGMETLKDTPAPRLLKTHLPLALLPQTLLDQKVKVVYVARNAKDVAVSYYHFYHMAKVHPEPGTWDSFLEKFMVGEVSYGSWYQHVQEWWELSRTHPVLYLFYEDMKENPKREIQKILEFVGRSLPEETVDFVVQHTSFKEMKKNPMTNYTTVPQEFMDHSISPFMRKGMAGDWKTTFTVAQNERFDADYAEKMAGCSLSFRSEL
inactive: nilotinib 0.029 | [1] -0.074 | dasatinib 0.009 | [2] -0.028 | [3] -0.007 | quisinostat -0.006 | tipifarnib -0.043 | [4] 0.047 | [5] 0.007 | [6] -0.021

SPNS1 (UniProt Q9H2V7)
Chain of UniProt Q9H2V7 (Q9H2V7 whole entry, looked up): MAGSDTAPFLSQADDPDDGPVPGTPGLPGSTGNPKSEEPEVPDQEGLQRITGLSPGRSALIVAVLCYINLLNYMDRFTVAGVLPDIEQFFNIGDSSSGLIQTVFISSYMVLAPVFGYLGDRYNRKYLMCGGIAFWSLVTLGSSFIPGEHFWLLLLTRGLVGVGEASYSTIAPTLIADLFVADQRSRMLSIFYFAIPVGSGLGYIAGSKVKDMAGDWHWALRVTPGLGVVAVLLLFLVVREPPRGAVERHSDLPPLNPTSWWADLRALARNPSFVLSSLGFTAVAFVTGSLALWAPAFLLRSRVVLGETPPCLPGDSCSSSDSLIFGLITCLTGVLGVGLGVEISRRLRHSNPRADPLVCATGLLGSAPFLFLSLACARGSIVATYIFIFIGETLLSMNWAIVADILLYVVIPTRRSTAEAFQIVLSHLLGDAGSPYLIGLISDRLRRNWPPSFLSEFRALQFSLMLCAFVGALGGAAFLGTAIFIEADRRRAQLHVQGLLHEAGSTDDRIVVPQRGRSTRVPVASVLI
inactive: nilotinib 0.04 | [1] -0.025 | dasatinib 0 | [2] -0.017 | [3] 0.028 | quisinostat -0.039 | tipifarnib 0.069 | [4] -0.032 | [5] 0.013 | [6] -0.005

SMC4 (UniProt Q9NTJ3)
Chain of UniProt Q9NTJ3 (Q9NTJ3 whole entry, looked up): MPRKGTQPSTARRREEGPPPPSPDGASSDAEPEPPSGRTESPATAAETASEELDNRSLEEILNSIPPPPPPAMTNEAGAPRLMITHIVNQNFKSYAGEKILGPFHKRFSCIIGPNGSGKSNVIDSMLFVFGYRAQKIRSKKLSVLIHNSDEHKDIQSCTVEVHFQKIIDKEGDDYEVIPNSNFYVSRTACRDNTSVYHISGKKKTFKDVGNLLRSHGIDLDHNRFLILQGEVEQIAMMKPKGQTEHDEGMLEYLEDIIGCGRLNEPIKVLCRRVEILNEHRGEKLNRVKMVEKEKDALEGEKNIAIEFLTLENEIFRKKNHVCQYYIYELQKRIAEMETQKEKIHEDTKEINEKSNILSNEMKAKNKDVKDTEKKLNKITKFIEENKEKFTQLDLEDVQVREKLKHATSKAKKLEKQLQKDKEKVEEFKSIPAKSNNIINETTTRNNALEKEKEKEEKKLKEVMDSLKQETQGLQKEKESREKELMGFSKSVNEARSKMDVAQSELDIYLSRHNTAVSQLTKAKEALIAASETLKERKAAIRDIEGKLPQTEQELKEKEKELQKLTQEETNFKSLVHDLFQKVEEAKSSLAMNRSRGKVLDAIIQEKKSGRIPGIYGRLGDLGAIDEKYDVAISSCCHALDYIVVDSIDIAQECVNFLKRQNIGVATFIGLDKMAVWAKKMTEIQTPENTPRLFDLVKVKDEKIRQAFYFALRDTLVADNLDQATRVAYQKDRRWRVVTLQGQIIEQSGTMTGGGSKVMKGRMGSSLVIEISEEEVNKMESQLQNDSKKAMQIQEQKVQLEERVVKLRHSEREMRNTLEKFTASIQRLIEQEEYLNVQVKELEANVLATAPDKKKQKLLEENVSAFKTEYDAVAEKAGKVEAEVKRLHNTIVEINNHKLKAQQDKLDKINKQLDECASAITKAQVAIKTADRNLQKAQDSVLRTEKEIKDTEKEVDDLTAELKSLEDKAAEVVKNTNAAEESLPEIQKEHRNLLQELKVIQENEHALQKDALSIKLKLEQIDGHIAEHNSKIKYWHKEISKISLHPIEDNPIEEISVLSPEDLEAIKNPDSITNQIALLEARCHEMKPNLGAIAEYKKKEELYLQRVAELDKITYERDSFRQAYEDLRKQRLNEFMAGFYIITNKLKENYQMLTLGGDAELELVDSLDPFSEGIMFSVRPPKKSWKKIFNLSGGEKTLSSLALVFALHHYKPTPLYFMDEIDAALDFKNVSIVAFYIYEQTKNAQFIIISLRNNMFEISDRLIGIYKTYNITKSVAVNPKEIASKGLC
inactive: nilotinib -0.01 | [1] 0.009 | dasatinib -0.03 | [2] 0.016 | [3] 0.003 | quisinostat -0.014 | tipifarnib -0.003 | [4] 0.027 | [5] 0.009 | [6] -0.023

STIM1 (UniProt Q13586)
Chain of UniProt Q13586 (Q13586 whole entry, looked up): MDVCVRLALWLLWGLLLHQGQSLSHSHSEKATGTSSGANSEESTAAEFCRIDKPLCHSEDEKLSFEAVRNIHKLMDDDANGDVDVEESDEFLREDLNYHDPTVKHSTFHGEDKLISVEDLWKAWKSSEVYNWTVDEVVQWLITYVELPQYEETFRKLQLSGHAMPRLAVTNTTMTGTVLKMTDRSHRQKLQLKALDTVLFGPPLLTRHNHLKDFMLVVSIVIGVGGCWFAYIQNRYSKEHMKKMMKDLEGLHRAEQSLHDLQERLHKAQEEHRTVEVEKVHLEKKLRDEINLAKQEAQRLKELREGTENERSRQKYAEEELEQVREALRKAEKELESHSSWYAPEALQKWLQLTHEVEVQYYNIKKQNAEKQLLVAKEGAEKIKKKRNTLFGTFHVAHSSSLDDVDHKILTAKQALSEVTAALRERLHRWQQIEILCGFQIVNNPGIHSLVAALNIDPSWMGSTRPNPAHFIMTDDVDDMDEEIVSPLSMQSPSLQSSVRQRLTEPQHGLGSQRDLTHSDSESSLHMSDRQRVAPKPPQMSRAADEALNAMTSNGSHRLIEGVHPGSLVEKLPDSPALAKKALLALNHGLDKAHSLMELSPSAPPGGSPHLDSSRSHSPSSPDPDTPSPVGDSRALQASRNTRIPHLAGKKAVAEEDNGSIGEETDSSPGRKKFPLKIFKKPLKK
inactive: nilotinib -0.031 | [1] -0.019 | dasatinib -0.03 | [2] 0.001 | [3] -0.027 | quisinostat 0.023 | tipifarnib -0.012 | [4] 0.009 | [5] 0 | [6] -0.031

STK38 (UniProt Q15208)
Chain of UniProt Q15208 (Q15208 whole entry, looked up): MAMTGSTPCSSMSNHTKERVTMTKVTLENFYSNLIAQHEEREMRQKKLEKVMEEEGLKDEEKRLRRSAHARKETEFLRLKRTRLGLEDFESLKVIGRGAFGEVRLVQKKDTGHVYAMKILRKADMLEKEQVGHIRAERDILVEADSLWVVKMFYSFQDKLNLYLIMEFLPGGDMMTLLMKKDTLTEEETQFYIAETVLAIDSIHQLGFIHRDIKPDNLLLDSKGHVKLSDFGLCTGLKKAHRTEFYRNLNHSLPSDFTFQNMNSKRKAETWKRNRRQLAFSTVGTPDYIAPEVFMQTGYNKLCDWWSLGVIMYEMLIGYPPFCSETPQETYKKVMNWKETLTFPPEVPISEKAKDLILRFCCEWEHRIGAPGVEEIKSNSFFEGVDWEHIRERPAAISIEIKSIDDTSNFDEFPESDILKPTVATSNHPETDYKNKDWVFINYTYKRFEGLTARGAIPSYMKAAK
active: [1] 0.858 | [4] 0.563
inactive: nilotinib -0.009 | dasatinib -0.003 | [2] 0.078 | [3] 0.064 | quisinostat -0.14 | tipifarnib -0.029 | [5] 0.054 | [6] 0.036

SH3BP5L (UniProt Q7L8J4)
inactive: nilotinib -0.056 | [1] 0.037 | dasatinib -0.023 | [2] 0.04 | [3] -0.025 | quisinostat 0.007 | tipifarnib -0.01 | [4] 0.007 | [5] 0.013 | [6] -0.033

TAF11 (UniProt Q15544)
inactive: nilotinib 0.05 | [1] -0.049 | dasatinib -0.142 | [2] -0.034 | [3] -0.051 | quisinostat -0.085 | tipifarnib 0.057 | [4] 0.046 | [5] -0.03

SSNA1 (UniProt O43805)
inactive: nilotinib -0.038 | [1] 0.057 | dasatinib -0.004 | [2] -0.004 | [3] -0.079 | quisinostat 0.081 | tipifarnib 0.007 | [4] -0.039 | [5] 0.006 | [6] 0.019

SLC20A1 (UniProt Q8WUM9)
inactive: nilotinib -0.021 | [1] -0.001 | dasatinib -0.023 | [2] -0.03 | [3] 0.007 | quisinostat -0.048 | tipifarnib -0.007 | [4] -0.034 | [5] 0.05 | [6] -0.099

SURF2 (UniProt Q15527)
Chain of UniProt Q15527 (Q15527 whole entry, looked up): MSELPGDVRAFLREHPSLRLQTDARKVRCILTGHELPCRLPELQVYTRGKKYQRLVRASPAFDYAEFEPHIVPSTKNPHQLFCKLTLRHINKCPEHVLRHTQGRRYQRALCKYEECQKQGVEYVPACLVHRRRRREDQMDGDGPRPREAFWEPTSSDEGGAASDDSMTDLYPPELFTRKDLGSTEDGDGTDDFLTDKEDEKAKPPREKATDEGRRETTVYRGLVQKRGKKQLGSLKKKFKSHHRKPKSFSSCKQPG
inactive: nilotinib -0.192 | [1] -0.052 | dasatinib -0.045 | [2] 0.195 | [3] -0.031 | quisinostat -0.054 | tipifarnib 0.066 | [4] -0.036 | [5] 0.014
